Source: PubChem
DT40 TDP1 CPT = qHTS for Inhibitors of human tyrosyl-DNA phosphodiesterase 1 (TDP1): qHTS in cells in presence of CPT. chicken DT40 Tdp1-/-;hTDP1 cells + 20 nM CPT, ATP luminescence, 48 h. Potency, µM (doses to about 46.2 µM), usual class: inhibitors. actives 12% (n = 420,000). AID 686979, 2013; further: nearly all actives have a fitted effect of over 55% in size
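Chicken DT40 Tdp1-/- cells complemented with human TDP1, 400 cells/well, exposed to compounds plus 20 nM camptothecin for at least 48 h at 37 C; viability read as ATP content by CellTiter-Glo luminescence.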
DT40 TDP1 no CPT = qHTS for Inhibitors of human tyrosyl-DNA phosphodiesterase 1 (TDP1): qHTS in cells in absence of CPT | DT40 Tdp1-/- hTDP1 cells, no CPT, ATP luminescence, 48 h | Potency, µM (doses to about 46.2 µM), usual class: inhibitors | actives 15% (n = 420,000) | AID 686978, 2013; further: nearly all actives have a fitted effect of over 55% in size
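Camptothecin absent (DMSO only). Human TDP1-complemented DT40 knockout cells, 400 cells/well, 37 °C for minimum 48 hr; ATP measured via CellTiter-Glo, 30 min dark incubation, luminescence.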
TDP1 inh = qHTS Assay for Inhibitors of Tyrosyl-DNA Phosphodiesterase (TDP1). actives 0.28% (n = 350,000). AID 485290, 2010. Tyrosyl-DNA phosphodiesterase 1 (Homo sapiens), Q9NUW8. Potency, µM (highest dose often 130 µM), actives largely listed as inhibitors. recombinant TDP1, AlphaScreen DNA substrate cleavage; further: nearly all actives have a fitted effect of over 40% in size
Target sequence (Q9NUW8 whole entry, looked up): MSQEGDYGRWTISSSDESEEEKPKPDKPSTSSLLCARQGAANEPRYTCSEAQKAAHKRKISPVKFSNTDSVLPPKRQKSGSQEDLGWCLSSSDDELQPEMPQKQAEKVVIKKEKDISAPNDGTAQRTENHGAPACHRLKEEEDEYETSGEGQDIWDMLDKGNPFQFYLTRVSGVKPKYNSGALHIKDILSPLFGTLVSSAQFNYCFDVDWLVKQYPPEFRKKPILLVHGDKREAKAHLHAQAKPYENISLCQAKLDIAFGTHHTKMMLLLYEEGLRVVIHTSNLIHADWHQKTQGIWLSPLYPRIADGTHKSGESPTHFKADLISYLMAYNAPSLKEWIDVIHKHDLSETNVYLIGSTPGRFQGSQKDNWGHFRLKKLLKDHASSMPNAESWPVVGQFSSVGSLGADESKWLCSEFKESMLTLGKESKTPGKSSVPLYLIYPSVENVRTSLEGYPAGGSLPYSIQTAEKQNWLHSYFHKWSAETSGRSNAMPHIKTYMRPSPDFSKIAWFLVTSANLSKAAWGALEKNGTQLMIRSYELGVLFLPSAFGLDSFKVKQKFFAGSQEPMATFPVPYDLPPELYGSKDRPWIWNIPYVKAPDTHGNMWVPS
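Here, a 5' biotin and 3' phosphotyrosine-FITC DNA oligonucleotide reports Tdp1 activity: intact substrate bridges AlphaScreen beads, while cleavage leaves a 3' phosphate and drops signal. All incubations at room temperature.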
CtBP-E1A blk = qHTS Assay for Inhibitors of the CtBP/E1A Interaction; activity change, % (no concentration beside the values); actives 0.49% (n = 340,000); AlphaScreen GST-E1A/His-CtBP binding, 1536-well; hits give low values; AID 651724, 2012; in the data active means activity change below about -65%; inconclusive means mostly about -30% to -63%
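Steps: dispense buffer (Tris pH 8.0, NaCl 300 mM, TCEP 1 mM, BSA, Tween 20); add 5X protein mix (GST-E1A, His-CtBP, 125 nM each); pin 23 nL compound; 2 h at 37 °C, dark; add 5X beads (50 ug/mL); 1 h; read.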
IL-1B inflam inh = qHTS for Inhibitors of Inflammasome Signaling: IL-1-beta AlphaLISA Primary Screen; AID 743279, 2014; actives 4.7% (n = 360,000); activity change, % at 57.5 µM; THP-1 LPS/ATP IL-1B secretion, AlphaLISA, 16 h; hits give low values; in the data active means activity change below about -50%; inconclusive means mostly about -30% to -49%
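Secreted IL-1B measured by AlphaLISA bead assay after 16 h compound exposure of THP-1 cells; compounds (final up to 57.5 uM) added 1 h before LPS (250 ng/mL) and ATP (1.25 mM) stimulation; lower signal means less secretion.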
Six1-Eya2 blk = qHTS Assay for Inhibitors of the Six1/Eya2 Interaction; Homeobox protein SIX1 (Homo sapiens) + Protein phosphatase EYA2 (Homo sapiens), …; AlphaScreen GST-Six1/His-Eya2 binding, biochemical; hits give low values; activity change, % (no concentration beside the values); actives 0.56% (n = 360,000); AID 651725, 2012; in the data active means activity change below about -65%; inconclusive means mostly about -30% to -63%
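Six1/Eya2 binding was read as AlphaScreen signal after compounds were pinned into GST-Six1 plus His-tagged Eya2 (5X stock 250/500 nM) in pH 8.0 Tris/NaCl/TCEP buffer, beads added, then incubated 1 h, 37 C, dark.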
A number is an active result; - = inactive; ? = inconclusive; . = no result shown; ! = not active in a repeat. Shown are actives, neighbours in structure and some others; about 18% of the full set was active somewhere. Unless noted, the call rests on the fitted dose curve; in most records, active means well fitted curve in the direction sought with a large enough effect; inconclusive means small, poorly fitted or top-dose-only effect, or another doubt; inactive means no such curve, though single readings can be large; an effect the other way counts as inactive or inconclusive.

SMILES | DT40 TDP1 CPT | DT40 TDP1 no CPT | TDP1 inh | CtBP-E1A blk | IL-1B inflam inh | Six1-Eya2 blk
O=C(NNC1=Nc2ccccc2SC1)c1cccc([N+](=O)[O-])c1 | 16.4µM | 23.1µM | - | - | - | -
O=c1c(Cl)c(O)c2cccc3c4ccccc4n1c23 | - | - | - | - | - | ?
Cc1ccc(Cl)cc1N1CCN(S(=O)(=O)c2c(C)[nH]c(C)c2C(=O)N2CCCC2)CC1 | ? | ? | - | - | - | -
CCC(Sc1nccn1C)C(=O)Nc1ccc(Cl)cn1 (stereo not given) | - | - | - | - | - | -
CC(C)Cc1ccc(S(=O)(=O)Nc2ccc3[nH]c(=O)[nH]c3c2)cc1 | 16µM! | 26µM | - | - | - | -
COc1cccc(C(=O)Nc2ccc3c(c2)OC[C@H](C)N(C(=O)C2CCCC2)C[C@@H](C)[C@@H](OC)CN(C)C3=O)c1 | ? | ? | . | - | - | -
Cc1ccccc1NC(=O)CC1C(=O)Nc2ccccc2N1CC(=O)N(C)C1CCS(=O)(=O)C1 (stereo not given) | - | - | - | - | - | -
COc1ccc(-c2nc(NC(=O)c3c(C)noc3C)sc2C)cc1 | 10µM | 21µM | - | - | - | -
CCCNc1c(NC(=O)c2ccc(OCCC)cc2)c(=O)oc2ccccc12 | ? | ? | - | . | . | .
CC(NC(=O)c1c(O)nc2ccccn2c1=O)c1ccccc1 (stereo not given) | 23.1µM | 18.4µM | - | . | . | .
Cc1sc2nc(CN3CCOCC3)nc(NS(=O)(=O)c3ccccc3)c2c1C | - | - | - | - | - | -
O=C(COC(=O)c1cccc(NS(=O)(=O)c2ccc(F)c(F)c2)c1)NC(=O)NC1CCCC1 | - | ? | - | - | - | -
Nc1nc2ccccc2n1C(=O)c1ccc(F)cc1 | ? | 18µM | - | - | - | -
Cn1c(N2CCN(C(c3ccccc3)c3ccccc3)CC2)nc2ccccc21 | ? | 18µM | - | - | -84 | -
CCOc1ccccc1C(=O)N1CC(=O)Nc2ccc(C)cc2C1c1ccccc1 (stereo not given) | ? | 23.1µM | - | . | . | .
N#Cc1cccc(Nc2ncnc3c2cnn3-c2cccc(Cl)c2)c1 | ? | 23µM | - | . | . | .
CC(C)[C@H](NC(=O)[C@@H]1CSCN1C(=O)OC(C)(C)C)C(=O)NCC1CCC(C(=O)O)CC1 (stereo not given in full) | - | - | - | - | - | -
CC(=O)OCC(=O)[C@@]1(O)CCC2C3CCC4=CC(=O)CC[C@]4(C)C3[C@@H](O)C[C@@]21C (stereo not given in full) | ? | - | . | . | . | .
Cc1cc(F)ccc1S(=O)(=O)N(C(=O)c1ccncc1)c1ccc(OC(=O)c2ccncc2)cc1 | 23µM | 15µM | - | - | - | -
CCCc1oc2ccc(NS(=O)(=O)c3ccc(OCC)cc3)cc2c1C(=O)OCC | 6.5µM | 5.8µM | . | . | . | .
CCOC(=O)N1CCC(NC(=O)c2ccc(NC(=O)C3CCCO3)cc2)CC1 (stereo not given) | - | - | - | - | - | -
CC1(C)C2CCC(C2)C1(C)NC(=O)CNC1CCCCC1 (stereo not given) | ? | 10.3µM | - | - | ? | -
Fc1ccccc1Nc1nc(NCc2ccco2)nc(N2CCOCC2)n1 | ? | - | - | - | - | -
COC(=O)N/N=C/c1cn(Cc2ccccc2Cl)c2ccccc12 | 18µM | 21µM | - | - | - | -
CC(=O)Nc1ccc(S(=O)(=O)NC2CCCCCC2)cc1 | ? | ? | - | - | - | -
SMILES | DT40 TDP1 CPT | DT40 TDP1 no CPT | TDP1 inh | CtBP-E1A blk | IL-1B inflam inh | Six1-Eya2 blk
CCCCCCCCCCN(CCCCCCCCCC)c1ccc(/C=C/c2ccnc3ccccc23)cc1 | - | - | . | . | . | .
Cc1cccc(-c2cccc(NC(=O)C3CCCN(C(=O)c4csc(C)n4)C3)c2)c1 (stereo not given) | 1.5µM | 1.3µM | - | - | ? | -
CCOc1ccccc1CNC(=O)c1oc2c(c1C)-c1nn(Cc3cccc(Cl)c3)cc1CC2 | ? | 20.6µM | - | . | . | .
CCN(CC)C(=O)c1csc([C@@H]2O[C@H](CO)[C@H](O)[C@H](O)[C@H]2O)n1 | - | - | . | - | - | -
O=C(COC(=O)c1ccc(S(=O)(=O)N2CCCC2)cc1)NCc1ccc(F)cc1 | - | - | - | - | - | -
COCc1cccc(C2=CC(=O)C[C@H](c3ccc(F)cc3)C2)c1 | ? | ? | - | - | - | -
O=C(Nc1ccc(Br)cc1)c1cc(S(=O)(=O)NC2CCCC2)ccc1F | 23µM | 21µM | - | . | . | .
CCOc1cc(/C=N/NC(=O)c2cc3c(ccc4ccccc43)o2)ccc1O | 23µM | ? | - | - | -51 | -
C/C(CC(=O)Nc1cc(C)ccn1)=N\NC(=O)c1cccc(F)c1 | - | - | . | - | - | -
CCC(=O)N1N=C(c2c(-c3ccccc3)c3cc(Cl)ccc3[nH]c2=O)CC1c1ccco1 (stereo not given) | 18.4µM | 23.1µM | - | - | ? | -
COc1ccc(C(=O)Nc2cccc(-c3csc(C)n3)c2)cc1S(=O)(=O)N1CCCC1 | ? | ? | - | . | - | ?
Cc1ccc(S(=O)(=O)Cc2ccc(C(=O)N3CCN(c4cc(C)ccc4C)CC3)o2)cc1 | 14.6µM | 11.6µM | - | - | - | -
CC(=O)Nc1ccc(S(=O)(=O)N(C)CC(=O)NC2CCCCCCC2)cc1 | - | ? | - | - | - | -
COc1ccc2c(c1)c1c(c(=O)n(-c3ccc(F)c(Cl)c3)c(=O)n1CC(=O)N1CCCC1)n2C | - | - | - | . | . | .
Cc1cccc(/C=C\c2ccccc2)n1 | ? | - | - | . | . | .
COC(=O)c1c(NC(NC(=O)C(C)(C)C)C(Cl)(Cl)Cl)sc2c1CCC2 (stereo not given) | ? | ? | - | - | - | -
O=C(CSc1nc2c(sc3ccccc32)c(=O)n1CCCN1CCCC1)NCc1ccccc1 | - | ? | - | - | -100 | -
COc1ccccc1C1CC(=O)Nc2cc3c(cc21)OCCO3 (stereo not given) | 5.17µM | 5.17µM | - | - | - | -
C=CCOc1ccc(Br)cc1/C=C1/SC(=Nc2ccc(C(=O)O)cc2)NC1=O | - | - | 79µM | - | - | -
COc1ccc(-c2nc3c(C)cc(Br)cn3c2Cc2ccc(C)cc2)cc1OC | ? | ? | . | - | - | -
O=S(=O)(c1ccc2ccccc2c1)n1nc(-c2ccco2)nc1NCc1ccc(F)cc1 | - | - | - | . | . | .
COc1cccc(NC(=O)C(Sc2nnc(Nc3ccccc3C)s2)c2ccccc2)c1 (stereo not given) | 16µM | 21µM | - | - | -51 | -
CCC(C(=O)OCC(=O)C1(O)CCC2C3CCC4=CC(=O)CCC4(C)C3C(O)CC21C)C(C)C (stereo not given) | 9.2µM | 16.4µM | . | - | - | -
